Compound activity as filed in PubChem.
Compounds with a hit are over-represented: about 2.1% of the library has one in this group of screens.
aSyn yeast inh: qHTS of alpha-syn Inhibitors. Potency, µM (series often up to 46.1 µM), inactives show top-dose growth rescue (activation), hits mostly activators. actives 0.14% (n = 370,000). Yeast expressing alpha-synuclein, growth rescue, BacTiter-Glo, 24 h; further: % of control where 0% means no effect; nearly all actives have a fitted effect of over 65% in size
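Galactose-induced alpha-syn yeast (OD600=0.02, raffinose-pregrown) + pinned cpd, 24 hr, 30 deg C; growth by BacTiter-Glo luminescence. Growth restoration scores as activation.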
Abeta rescue: qHTS for compounds that reverse cellular toxicity of Amyloid beta (A-beta) peptide in yeast: Primary Screen. actives 0.063% (n = 410,000). AID 1347071, 2019. yeast expressing A-beta42, growth rescue, OD600, 48 h; response scale: 0% DMSO, 100% iron-clioquinol control. Potency, µM (top dose mostly 46.1 µM), most hits filed as activators; further: nearly all actives have a fitted effect of over 55% in size
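Growth rescue measured by 600 nm absorbance after 48 h yeast culture at 30 C with compound. Values normalized between DMSO and an equimolar ferric chloride plus clioquinol control.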
FUS suppressor: qHTS for Suppressors of FUS Proteinopathy: Primary screen using FUS-linked yeast assay; AID 1347120, 2019; actives 0.24% (n = 390,000); S. cerevisiae FUS-expressing, growth rescue, OD600, 24 h; Potency, µM (series often up to 76.6 µM), most hits filed as activators;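 further: plate controls were DMSO vehicle for no effect and reference control for full effect; nearly all actives have a fitted effect of over 55% in size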
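Steps: raffinose overnight preculture; dilution to OD 0.005 in 2% galactose minimal medium; compound addition (concentration series); 24hr at 30C, 99% humidity; absorbance read at 600 nm.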
TDP-43 yeast inh: qHTS of TDP-43 Inhibitors | TDP-43 expressing yeast growth rescue, BacTiter-Glo, 24 h | Potency, µM (top dose mostly 46.1 µM), for the others: at the highest dose growth rescue (activation), usual class: activators | actives 1.8% (n = 410,000) | AID 652104, 2013; further: % of control where 0% means no effect; nearly all actives have a fitted effect of over 50% in size
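In this qHTS, compounds that restore growth of yeast expressing TDP-43 appear as activators. Cells (OD600=0.02, galactose medium, raffinose-pregrown) are incubated with compound 24 hr at 30 deg C and growth is quantified by BacTiter-Glo.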
Active calls of the source: *; i = inactive; ? = inconclusive; · = no result given; [ ] = dose if it differs, or a comment. The call rests on the fitted dose curve; in most records, active means well fitted curve in the direction sought with a large enough effect; inconclusive means small, poorly fitted or top-dose-only effect, or another doubt; inactive means no such curve, though single readings can be large; an effect the other way counts as inactive or inconclusive. Potency means the concentration at half of the fitted maximal effect.

SMILES | aSyn yeast inh | Abeta rescue | FUS suppressor | TDP-43 yeast inh
COC(=O)c1sccc1NC(=O)Nc1cc(OC)ccc1OC | 9% | i | i | 18µM*
COc1ccc(NC(=O)c2cc(-c3cc(F)ccc3OCC3CCCO3)n[nH]2)c(C)c1 (stereo not given) | -11% | i | ? | 13µM*
O=C(Nc1ccc(Cl)c(Cl)c1)c1cccnc1 | -1% | i | i | 18µM*
Cc1ccc(Cc2c(-c3ccc(C)cc3)nc3ccc(Cl)cn23)cc1 | 0% | i | i | 25µM*
O=[N+]([O-])c1cc(/C=N/Nc2nc(N3CCCCC3)nc(N3CCCCC3)n2)ccc1O | -13% | i | i | 22µM*
CCOc1ccc(-c2cn(-c3ccc(OC)cc3)c(SCC(=O)Nc3ccccc3Cl)n2)cc1 | · | i | i | 9%[9.22 µM]
O=C(Nc1ccc(F)cc1)OCc1cn(Cc2cccc(F)c2F)nn1 | · | · | i | ·
Oc1ccccc1NCC(O)Cn1ccc2ccccc21 (stereo not given) | 0% | i | ? | 0%
COC(=O)c1cc(-c2cc(Cl)ccc2OC)c(=O)n2c1CCC2 | · | · | i | ·
O=C(NCc1ccccc1)c1ccc(-c2ccc(F)c(F)c2)c2ccoc12 | -1% | i | i | -8%
COc1ccc(Cc2nn3c(-c4ccccc4OC)nnc3s2)cc1 | -4% | i | i | ?
Cc1ccc(CNC(=O)O[C@H]2CC[C@@]34CCCN3C(=O)CCC[C@H]4[C@H]2C)cc1 | · | · | i | ·
O=C(CCCc1ccccc1)Nc1ccccc1[N+](=O)[O-] | 23% | i | i | 11µM*
CC(C)(C)c1ccc(C(=O)N2CCC2(C)C(=O)Nc2cccc3ccccc23)cc1 (stereo not given) | 12% | i | ? | 1%
Cc1cccc(N2CCN(C(=O)c3cc4ccc5cccnc5c4[nH]3)CC2C)c1 (stereo not given) | · | i | ? | 8.9µM*
CC(C)(C)c1ccc(C(=O)NC(=S)NNC(=O)COc2ccccc2)cc1 | ? | i | i | 13µM*
CC1Cc2nc(SCC(=O)NCC3CCCO3)n(-c3ccccc3)c(=O)c2S1 (stereo not given) | 22µM* | i | i | -2%
CS(=O)(=O)c1ccccc1NC(=O)COc1ccccc1C(=O)Nc1ccccc1 | -1% | · | · | ·
COc1ccc(/C=C/c2cnc3ccccc3n2)cc1OC | 1% | · | · | ·
COc1ccc(-c2coc3c(C(=O)NC4CCCCC4)cccc23)c(C)c1 | 2% | i | i | 19%
CC1CC2(C)CC(C)C1(COC(=O)Nc1ccccc1)CO2 (stereo not given) | 1% | i | i | 35µM*
COc1ccc(-c2nc(C(=O)Nc3ccc(C(C)=O)cc3)nn2-c2cccc(Cl)c2)cc1 | · | i | ? | ?
O=C(Nc1cccc2ccccc12)c1cnn2c1NC(=C1CC1)C=C2C(F)F | -6% | · | · | ·
O=C(c1cccs1)N1CC[C@H]2[C@H](CCCN2Cc2cc(F)cc(F)c2)C1 | · | · | i | ·
CCOc1ccc(NC(=O)N2CCOc3ccccc32)cc1 | · | i | i | 11µM*
SMILES | aSyn yeast inh | Abeta rescue | FUS suppressor | TDP-43 yeast inh
CC(C)CC(C(=O)OCC(=O)Nc1cccc(Cl)c1)N1C(=O)C2CC=CCC2C1=O (stereo not given) | 24% | i | · | 35µM*
O=C(Nc1ccc(Br)cc1)O[C@@H]1CC[C@@]23CCCN2C(=O)CCC[C@H]3C1 | · | · | i | ·
COc1ccc(N2CCN(CCCNC(=O)CCc3cccc(F)c3)CC2)cc1 | · | · | i | ·
Cc1cccc(COc2ccccc2C(=O)N(C)CC(=O)Nc2cccc(F)c2)c1 | 0%[1.84 µM] | i | i | 25µM*
COc1cccc(-n2ccnc2SCC(=O)Nc2ccc(Cl)c(Cl)c2)c1 | · | i | i | 6%
CCN1C(=O)/C(=C\c2ccncc2)SC1=Nc1ccc(C)c(C)c1 | 10% | i | · | 14µM*
O=c1oc2ccccc2cc1-c1csc(NN=C2CCCCC2)n1 | 3% | i | 13µM* | -10%
CC(=O)Nc1cc(C(F)(F)F)ccc1OCCOc1ccccc1 | -3% | i | i | 13µM*
O=C(CCn1c(=O)c2cccn2c2cccnc21)NCc1cccc(Br)c1 | · | i | i | -1%
CN(N=O)c1ccc(/C=C2\C=Cc3ccccc32)cc1 | -16% | · | · | ·
COc1cc2c(cc1OC)/C(=C/c1ccc(Cl)cc1)C(=O)OC2 | 13% | i | i | 22µM*
O=C1C=C(c2cc(F)ccc2F)C[C@@H](c2ccc(Cl)cc2)C1 | 13% | i | i | 20µM*
Cc1ccc(Cn2c(C)c3cnn(CC(=O)N4CCN(c5cc(C)ccc5C)CC4)c(=O)c3c2C)cc1 | · | i | ? | 16µM*
O=C(Nc1ccc(N2CCN(C(=O)c3cccs3)CC2)cc1)c1ccc(Br)o1 | 9% | i | i | 25µM*
COC(=O)[C@]12C[C@H](CC(=O)NCc3ccccc3)C(=O)N(Cc3ccc(Cl)cc3Cl)C1=C[C@H](C(C)(C)C)O[C@@H]2C | · | · | i | ·
COc1cccc(NC(=O)NC2CCCCN(Cc3ccc(C)cc3)C2=O)c1 (stereo not given) | · | · | i | ·
Cc1ccc(S(=O)(=O)N(C)C[C@@H]2Oc3ncc(C#CCC(C)C)cc3C(=O)N([C@H](C)CO)C[C@H]2C)cc1 | 6% | i | 28µM* | 25µM*
CC1=C(C(=O)N2CCOCC2)CC(CC(=O)NC2CCCCC2)C(=O)N1Cc1ccc(C(C)(C)C)cc1 (stereo not given) | 3.5µM* | i | i | ?
COc1ccc(C(C#N)c2ccc(Cl)nn2)cc1 (stereo not given) | -8% | i | i | 23%
CCOC(=O)c1cccc(NC(=O)C2CCN(S(=O)(=O)c3cn(C)cn3)CC2)c1 | · | i | i | 18%
CS(=O)(=O)c1ccccc1COC(=O)Nc1ccc(Cl)cc1 | 5% | i | i | 13µM*
Clc1ccc(-c2nc3ccc(Br)cn3c2Cc2ccsc2)cc1 | -17% | i | i | 35µM*
CC(Sc1nnc(NC2CCCCC2)s1)C(=O)Nc1ccc2c(c1)C(=O)c1ccccc1C2=O (stereo not given) | 2% | i | ? | 35µM*
CC(C)CCn1c(SCc2cccc(F)c2)nc2ccsc2c1=O | · | i | i | 9%
COc1ccc(Cc2nnc(SCc3ccc([N+](=O)[O-])cc3)o2)cc1 | 7% | i | i | 18µM*
SMILES | aSyn yeast inh | Abeta rescue | FUS suppressor | TDP-43 yeast inh
O=C(O)CC1CC(O)CCC1=O (stereo not given) | -1% | i | i | 3%
Cc1cccc(/C(N)=N/OC(=O)Cc2cccs2)c1 | -5% | i | i | ?
O=C(COC(=O)c1ccc2ncsc2c1)NCc1ccc(F)cc1 | -2% | i | i | 13%
Nc1c(C(=O)N/N=C/c2ccc([N+](=O)[O-])cc2)cnn1-c1ccccc1 | -3% | i | i | -26%
COC(=O)c1sc(NC(=O)COc2ccccc2C)nc1C | -4% | i | i | 8%
Cc1ccc(Cl)cc1N1CCN(C(=O)c2ccc(C)c(-n3c(C)nc4cccnc43)c2)CC1 | · | i | 22µM* | 7%
Cc1c(C(=O)NCc2ccc3c(c2)OCCO3)sc(=O)n1Cc1ccc2c(c1)OCO2 | -1% | i | ? | ?
S=c1[nH]nc(-c2cc(-c3ccccn3)nc3ccccc23)o1 | 14% | i | i | 3.2µM*
